# Pin1 inh – blocks the human prolyl isomerase Pin1. Potency, µM (series often up to 115 µM), without a hit: at the top dose activity, negative = inhibition, usual class: inhibitors. Q13526. actives 0.009% (n = 390,000). AID 504891. Pin1 FP peptide displacement, HiFluor488, 10 min; active means well fitted inhibition curve with a large enough effect in the polarisation, with a control signal flat, not every such curve was filed as active; inconclusive means small, poorly fitted or top-dose-only effect, or effect the other way, or a change in a side signal; inactive means no such curve, though single readings can be large or run the other way; the % refers to the polarisation; further: on the % scale 0 is the no-effect control and ±100 the full control effect
# Target sequence (Q13526 whole entry, looked up): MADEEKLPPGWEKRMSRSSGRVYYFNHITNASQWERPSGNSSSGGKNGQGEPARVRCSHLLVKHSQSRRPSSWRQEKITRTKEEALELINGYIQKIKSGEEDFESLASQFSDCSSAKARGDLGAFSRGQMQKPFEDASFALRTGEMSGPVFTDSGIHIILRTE
# ERG Ets-DNA blk – blocks human ERG Ets domain binding to DNA | P11308 | fluorescence polarization, His-ERG Ets domain / labelled DNA | Potency, µM (doses to about 76.9 µM), for the others: at the top dose FP activity, negative = inhibition, most hits filed as inhibitors | actives 0.028% (n = 370,000) | AID 624246; active means well fitted inhibition curve with a large enough effect in the polarisation, with a control signal flat; inconclusive means small, poorly fitted or top-dose-only effect, or effect the other way, or a change in a side signal; inactive means no such curve, though single readings can be large or run the other way; the % refers to the polarisation;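 further: polarization taken with two DNA probes labelled with fluorescein and Texas red; % of control where 0% means no effect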
# Target sequence (P11308 whole entry, looked up, the tested form may be a part): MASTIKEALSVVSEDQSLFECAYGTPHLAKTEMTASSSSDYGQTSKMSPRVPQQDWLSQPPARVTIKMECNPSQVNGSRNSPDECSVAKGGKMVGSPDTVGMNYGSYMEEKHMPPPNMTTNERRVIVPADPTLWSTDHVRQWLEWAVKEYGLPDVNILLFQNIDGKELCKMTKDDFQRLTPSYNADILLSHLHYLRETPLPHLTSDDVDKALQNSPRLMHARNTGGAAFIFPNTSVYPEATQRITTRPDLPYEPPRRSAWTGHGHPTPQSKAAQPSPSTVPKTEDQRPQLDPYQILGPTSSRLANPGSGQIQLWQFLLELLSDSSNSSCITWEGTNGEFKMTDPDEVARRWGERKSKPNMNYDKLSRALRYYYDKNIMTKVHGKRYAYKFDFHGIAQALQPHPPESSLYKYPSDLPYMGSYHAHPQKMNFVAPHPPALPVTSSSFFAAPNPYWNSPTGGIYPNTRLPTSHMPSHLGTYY
#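 His-tagged ERG Ets domain (1 uM in the protein solution; 300mM KCl, 50mM Tris-HCl, 1mM EDTA, 1mM DTT, pH 7.5) received compound, then a probe mix of 5 nM fluorescein-DNA and 100nM Texas-615-DNA. Fluorescence polarization was read for both dyes.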
# Tb PFK inh-1 – inhibitors of T. brucei phosphofructokinase. actives 0.17% (n = 330,000). Potency, µM (highest dose often 57.5 µM), for inactives: top-dose activity, negative = inhibition, usual class: inhibitors. T. brucei PFK, ADP-Glo luminescence;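 further: 0% = uninhibited 1x PFK enzyme wells and -100% = no-enzyme wells; nearly all actives have a fitted effect of over 60% in size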
#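 In TEA buffer at pH 8.0 with 5 mM MgCl2, enzyme (1.25 nM) converted F6P (0.5 mM) and ATP (0.1 mM) for 45 min at room temperature. ADP product was read by luciferase luminescence.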
# Chronic BCR inh – blocks chronic active B-cell receptor signaling. ABC-DLBCL IkBa-CBG/CBR reporter, luminescence ratio, 4 h. Potency, µM (titrated, usually from 46.1 µM), inactives show top-dose activity change, negative = inhibition, usual class: inhibitors. actives 0.05% (n = 340,000); active means well fitted inhibition curve with a large enough effect in the signal ratio, with a control signal flat, not every such curve was filed as active; inconclusive means small, poorly fitted or top-dose-only effect, or effect the other way, or a change in a side signal; the % refers to the signal ratio;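 further: plate controls were basal doxycycline-induced cells for no effect and cells given 10 µM MG132 for full effect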
#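 Concentration-response series (up to 46 uM) were applied to TMD8 dual-reporter cells for 4 h at 37C with doxycycline. Green/red ratio, after filter-overlap correction, defined %Activity; red signal alone was normalised to basal cells and zero luminescence.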
# PGK inhibitor – T. brucei PGK inhibition | P07378 | Potency, µM (series often up to 57.5 µM), for the others: top-dose activity change, negative = inhibition, usual class: inhibitors | PGK/GAPDH coupled, Kinase-Glo luminescence, 60 min | actives 0.043% (n = 380,000); further: on the % scale 0 is the no-effect control and ±100 the full control effect; nearly all actives have a fitted effect of over 60% in size
#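 Recombinant glycosomal PGK reaction used 1,3-bisphosphoglycerate generated in-well by GAPDH (100nM final) in 100mM TEA pH 7.6, 5mM MgCl2, 0.01% Tween-20. After 60 minutes at room temperature, ATP was read by Kinase-Glo Plus luminescence end-point.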
# Tb PFK KinaseGlo – Tb phosphofructokinase inhibition, orthogonal luminescence | Tb PFK enzyme, ATP depletion, Kinase-Glo Plus luminescence | Potency, µM (doses to about 57.5 µM), inactives show at the highest dose inhibition | shares compounds with Tb PFK inh-1 | actives 47% (n = 1,100); calls by dose curve; further: nearly all actives have a fitted effect of over 60% in size
# Tb PFK inh-2 – validation of T. brucei phosphofructokinase inhibitors; purified T. brucei PFK, ADP-Glo luminescence, 45 min; shares compounds with Tb PFK inh-1; actives 41% (n = 1,100); Potency, µM (top dose mostly 57.5 µM), for inactives: top-dose activity change, negative = inhibition, hits mostly inhibitors; AID 504637;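 further: plate controls were full PFK enzyme control for no effect and no enzyme control for full effect; nearly all actives have a fitted effect of over 60% in size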
# Numbers without * were called inactive; i = inactive; ? = inconclusive; . = no result given; [ ] = remark or other dose. Shown are actives, neighbours in structure and some others; about 0.25% of the full set was active somewhere. Unless noted, the call rests on the fitted dose curve; in most records, active means well fitted curve in the direction sought with a large enough effect; inconclusive means small, poorly fitted or top-dose-only effect, or another doubt; inactive means no such curve, though single readings can be large; an effect the other way counts as inactive or inconclusive. Potency means the concentration at half of the fitted maximal effect.
SMILES,Pin1 inh,ERG Ets-DNA blk,Tb PFK inh-1,Chronic BCR inh,PGK inhibitor,Tb PFK KinaseGlo,Tb PFK inh-2
COc1ccc(C(=O)O/N=C(/c2ccccc2)c2ccncc2)cc1,8%,-19%,-7%,?,-7%,.,.
O=C1CCC/C(=N/NC(=O)c2ccc(NS(=O)(=O)c3cccs3)cc2)C1,4%,-3%,4%,?,0%,.,.
CC1=NOC(=O)/C1=C\c1ccc(-c2ccc(Cl)c(C(=O)O)c2)o1,?,23%,?,1%,?,.,.
Cc1cc2c(s1)c1cnn(Cc3cccc(Br)c3)c(=O)c1n2C,3%,.,.,.,.,.,.
O=C1NC(=Nc2ccccc2)S/C1=C\C=C\c1ccco1,8%,9%,7.6µM*,11%,-6%,?,?
O=c1cc(-c2ccccc2Cl)oc2c(NS(=O)(=O)c3cc(Cl)cc(Cl)c3O)ccc(O)c12,22µM*,0%,0%,?,?,.,.
O=C(Cc1ccc(Br)cc1)N/N=C/c1ccc(-c2cccc(C(=O)O)c2)o1,-17%,3%,11µM*,?,-13%,11µM*,12µM*
CNc1ncnc2ccc(-c3c(C)noc3C)cc12,.,.,-7%,?,.,.,.
N#Cc1c(F)cccc1NCc1cccnc1,-15%,10%,?,-1%,9%,?,-9%
CN(c1ccccc1)c1ccc(/C=C/[N+](=O)[O-])cc1,50%,4%,?,?,-2%,17µM*,24µM*
COc1ccc(NC(=O)CN(C)C(=O)c2cc3c(s2)CCC3)cc1,.,-15%,?,?,?,?,?
Cc1cc(C)c2oc(C(=O)Nc3ccc(S(=O)(=O)Nc4nccs4)cc3)cc(=O)c2c1,157%,0%,?,1%,3%,-29%,?
CC1C(=O)N(S(=O)(=O)c2ccc([N+](=O)[O-])cc2)[C@H]1c1ccc2ccccc2c1 (stereo partly specified),0%,.,.,.,.,.,.
CCOC(=O)C1CCN(/C=C2/C(=O)NC(=O)N(Cc3ccco3)C2=O)CC1,-3%,7%,?,-1%,?,?,?
O=c1cnn(Cc2ccc(Cl)c(Cl)c2)c2ccccc12,2%,-1%,?,-1%,-3%,12µM*,24µM*
COc1cccc(OCCn2ccnc2)c1,-5%,0%,?,-1%,-3%,.,.
O=C1C=CC2=C3c4cc(O)c(O)cc4CC3(O)COC2=C1O (stereo unspecified),?,15%,.,.,2.8µM*,.,.
S=C(NCc1ccco1)N1CCN(c2cccc(Cl)c2)CC1,21%,-8%,?,3%,1%,24µM*,?
O=C(Cc1cccc2ccccc12)Nc1cc(C(=O)O)cc(C(=O)O)c1,-1%,-1%,8.5µM*,-1%,-1%,1.9µM*,?
COc1cccc2c1NC(C(=O)O)C1CC=CC21 (stereo unspecified),.,11%,?,1%,?,?,?
O=c1c(O)c(-c2ccccc2)oc2cc(O)cc(O)c12,0%,13%,12%,?,i,.,.
Cc1ccc(-c2nnc(SCC(=O)Nc3cccnc3Cl)n2N)cc1,1%,-7%,1%,-1%,-8%,.,.
O=S(=O)(c1ccc2ccccc2c1)N1CCN(c2nc(-c3ccccc3)nc3ccccc23)CC1,3%,.,.,.,.,.,.
O=C(NCc1ccc2c(c1)OCO2)Nc1ccc([N+](=O)[O-])cc1,-1%,-10%,?,-7%,-4%,.,.
CCC(=O)Nc1ccc(OCc2cc(C3Nc4ccccc4C(=O)N3Cc3ccccc3)ccc2OC)cc1 (stereo unspecified),22%,.,.,.,.,.,.
SMILES,Pin1 inh,ERG Ets-DNA blk,Tb PFK inh-1,Chronic BCR inh,PGK inhibitor,Tb PFK KinaseGlo,Tb PFK inh-2
COc1ccc(C(=O)Nc2cc3c4c(c2)C(C)C(=O)N4CCC3)c(OC)c1 (stereo unspecified),-12%,-2%,1%,-10%,5%,.,.
C=C(C)C(=O)Nc1cccc(C2=NOC3(C2)C[C@@H](C(N)=O)N(C(=O)C2(C)CC2)C3)c1 (stereo partly specified),.,-7%,1.5µM*,-6%,?,.,.
CS(=O)(=O)NN1C(=O)c2ccccc2NC1c1ccccc1F (stereo unspecified),-7%,9%,-6%,3%,-2%,.,.
O=S(=O)(c1ccccc1)N1CCN(c2nc(-c3ccc(Br)cc3)cs2)CC1,-4%,.,.,.,.,.,.
Cc1ccc(-n2c(N)c(C(=O)N3CCN(C)CC3)sc2=S)cc1,-3%,-7%,13µM*,6%,-7%,3.8µM*,9.5µM*
Cc1ccc(NCC(=O)c2ccccc2)cc1Cl,-5%,3%,-17%,7%,-9%,.,.
CC(=O)c1ccc(NC(=O)CSc2ccsc2[N+](=O)[O-])cc1,?,5%,-4%,4%,-5%,.,.
Cc1cc(NC(=O)CSc2cn(CCNC(=O)c3ccccc3)c3ccccc23)no1,?,-12%,1%,?,7.1µM*,.,.
Clc1ccc(Cn2cc(Br)cn2)cc1Cl,-16%,.,24µM*,-6%,0%,6µM*,12µM*
CCOC(=O)Cc1csc(SCn2nnc3ccccc3c2=O)n1,-1%,-1%,0%,0%,3%,.,.
COc1ccc(OC)c2c1C(=O)c1ccccc1C2=O,.,32µM*,0%,-5%,-7%,.,.
NC(=O)C1CCN(c2ncc(-c3ccc4c(c3)OCCCO4)s2)CC1,-6%,.,.,.,.,.,.
COc1cc(/C=N/NC(=O)C2COc3ccccc3O2)ccc1O (stereo unspecified),1%,-5%,-3%,12%,-8%,.,.
CS(=O)(=O)NN1C(=O)c2ccccc2NC1c1cc2ccccc2nc1Cl (stereo unspecified),-1%,-4%,21µM*,1%,-2%,9.5µM*,24µM*
O=C1CCC/C(=N/NC(=O)c2cc(NS(=O)(=O)c3cccs3)cc(NS(=O)(=O)c3cccs3)c2)C1,3%,-6%,?,-4%,-16%,21µM*,?
Cc1nc2ccc(-c3nc4ccc(N)cc4[nH]3)cc2[nH]1,2%,?,?,?,-4%,.,.
Nc1ccc2nc(-c3cccc(-c4nc5ccc(N)cc5[nH]4)c3)[nH]c2c1,?,5%,?,?,2%,5%,1%
Cc1ccsc1/C=C1\C(=O)NC(=S)N(C)C1=O,1%,71%,-8%,?,-14%,.,.
O=C(N/N=C\C=C\c1ccc2c(c1)OCO2)C1COc2cc3ccccc3cc2O1 (stereo unspecified),10%,-3%,2%[0.46 µM],0%,-4%,.,.
O=[N+]([O-])c1ccc(NCc2ccccc2)nc1,-3%,2%,?,5%,-8%,?,?

# Source: PubChem (National Center for Advancing Translational Sciences (NCATS))
